From PubChem BioAssay AID1159580 (chemical genetic matrix, 2015) come the findings set out here.

Hit rate of the full screen: of about 5,500 compounds, about 2,000 (36%) were called active. Inconclusive results (about 18%) are left out. The list shows a part of the results. Unmarked numbers belong to inactive results. No stated cut-off is given here; in the data, active means normalized growth mostly below about 0.91 (no sharp cut-off); inconclusive means no clear call, values can overlap the other calls; inactive means mostly above about 0.92.

This assay in a line: chemical genetic growth profiling, strain panel (AID 1159580).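 Further: tested at 20 µM; growth read once vehicle control cultures reached saturation at 30 °C; 1 = growth at the plate median or of vehicle wells; lower values mean less growth of the strain.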 Particulars: S. cerevisiae deletion strains, growth OD.
[1] abbreviates: locus YAL040C, strain CLN3, active compounds read low.
The mark [2] stands for this setting: locus YCL061C, strain MRC1 (second series), active compounds read low.
Where [3] appears, read: locus YDR150W, strain NUM1, active compounds read low.
[4] abbreviates: locus YDR363W, strain ESC2, active compounds read low.
The mark [5] stands for this setting: locus YER002W, strain NOP16, active compounds read low.
Where [6] appears, read: locus YJR075W, strain HOC1, active compounds read low.
[7] abbreviates: locus YNL175C, strain NOP13, active compounds read low.
[8] abbreviates: locus YNL197C, strain WHI3, active compounds read low.
[9] abbreviates: locus YNL224C, strain SQS1, active compounds read low.
Where [10] appears, read: locus YOR083W, strain WHI5 (second series), active compounds read low.
[11] abbreviates: locus YPL241C, strain CIN2, active compounds read low.

Turning to `CC1c2cccc(O)c2C(O)=C2C(=O)C3(O)C(O)=C(C(N)=O)C(=O)C(N(C)C)C3C(O)C21` (stereo not drawn), the normalized growth by setting is: under setting [1], 0.944; under setting [2], 0.966; under setting [3], 0.983; under setting [4], 0.936; under setting [5], 0.989; (locus YGR229C, strain SMI1, active compounds read low) 0.835 (active). Further, the normalized growth under setting [6] was 0.971; the normalized growth (locus YMR263W, strain SAP30, active compounds read low) was 0.986; the normalized growth (locus YNL153C, strain GIM3, active compounds read low) was 0.891; the normalized growth under setting [7] is 0.993; the normalized growth under setting [8] was 1.02; the normalized growth under setting [9] was 0.989. Besides, the normalized growth under setting [10] is 0.977 and the normalized growth under setting [11] was 0.974.
Turning to `CN(C)C1C(=O)C(C(N)=O)=C(O)C2(O)C(=O)C3=C(O)c4c(O)ccc(Cl)c4C(O)C3CC12` (stereo not drawn), the normalized growth by setting is: under setting [1], 1; under setting [2], 1; under setting [3], 0.997; under setting [4], 1; under setting [5], 1; (locus YGR078C, strain PAC10, active compounds read low) 0.989. Moreover, the normalized growth is, setting by setting: under setting [6], 0.999; (locus YMR307W, strain GAS1, active compounds read low) 0.978; under setting [7], 1.02; under setting [8], 0.979; under setting [9], 0.996; (locus YNL322C, strain KRE1, active compounds read low) 0.995. For the same compound, the normalized growth is, setting by setting: under setting [10], 0.995; under setting [11], 1.01.
